In all, about 59,000 compounds went through this assay and about 25 (0.04%) were called active. How the calls were made is not given here. Only a selection was taken, and actives are over-represented in it overall.
Assay: qHTS Assay for Spectroscopic Profiling in Resorufin Spectral Region
Details: Compound fluorescence, resorufin region 547/598 nm, buffer; active compounds read high
Description: NIH Molecular Libraries Screening Centers Network [MLSCN] NIH Chemical Genomics Center [NCGC] […] Occasionally, the artifactual effect may originate from the compound#s own spectral or other biophysical properties which generally tend to track its assay concentration. Pre-screening/profiling the library with respect to the compounds# spectral properties should help one exclude false positives early on. While the most informative fluorescent profiling data set is obtained by performing a full excitation and emission scan of each well by using a monochromator-based plate reader, such an approach is practical only on a very limited scale as scanning each well requires long time. An alternative approach, applied here, is to perform plate reader scans using selected excitation and emission wavelength pairs to generate a multidimensional relational database that correlates compound concentration and the respective relative fluorescence intensity at a given wavelength set. A standard curve of resorufin present on each plate as six-point concentration series, was used to compute a normalized fluorescence response, termed dye-equivalent concentration, for each compound at each concentration.
NCGC Assay Protocol Summary: Buffer: 100 mM Tris buffer, pH 8.0 Dye standard plate: The wells in columns 1 through 4 of a Kalypsys polypropylene 1536-well compound plate were filled with standard solutions of fluorophore corresponding to the spectral region of interest. Solutions of resorufin were placed in the following wells: M1, N1: 3 mM, M2, N2: 300 uM, M3, N3: 30 uM, M4, N4: zero (DMSO), O1, P1: 3 uM, O2, P2: […], O3, P3: 300 nM, O4, P4: zero (DMSO). Assay Steps: Six uL of buffer were dispensed to 1536-well Greiner black plates. Compounds and dye standards (23 nL) were transferred via Kalypsys PinTool. The plates were incubated for 15 min at room temperature, and then read on ViewLux (Perkin-Elmer) High-throughput CCD imager using 547 nm and 598 nm excitation and emission filter set. Keywords: NIH Roadmap, MLSCN, MLI, MLSMR, qHTS, NCGC, Resorufin, Fluorescent Profiling.

Row | SMILES | max dye-equivalent concentration
1 | COc1ccccc1-c1nc(NCCNC(C)=O)c2ccccc2n1 | inactive
2 | COc1ccc(-n2ncc3c(N4CCc5ccccc54)ncnc32)cc1 | inactive
3 | COc1cccc(Cn2c(=O)c(-c3cc(F)cc(F)c3)nc3cnc(OC)nc32)c1 | inactive
4 | O=C1CSC(=O)N1CCOCCN1C(=O)CSC1=O | inactive
5 | Cc1nn2c3cc(N4CCOCC4)ccc3nc2c2ccccc12 | inactive
6 | CCOC(=O)CSc1nc2c(sc(=S)n2CCc2ccccc2)c(=O)n1Cc1ccco1 | inactive
7 | O=C(Nc1cnn(Cc2ccc(Cl)cc2)c1)C1CCCC1 | inactive
8 | OCCCNCc1ccccn1 | inactive
9 | O=c1[nH]c(=O)n([C@H]2C[C@H](O)[C@H](CO)O2)cc1Br | inactive
10 | Cc1cccc(NC(=O)CSc2nc3c(c(=O)[nH]2)CCC3)c1C | inactive
11 | CCOCC(=O)Nc1cc(OC)c(Cl)cc1OC | inactive
12 | Nc1cc(=O)nc(SCc2ccccc2)n1Cc1ccco1 | inactive
13 | CCOc1c(OC)cc(C2C(C#N)=C(N)Oc3n[nH]c(-c4ccncc4)c32)cc1OC (configuration not stated) | inactive
14 | NCCNCC1CCNCC1 | inactive
15 | CC(C)(CNCC(O)c1ccccc1)N1CCOCC1 (configuration not stated) | inactive
16 | Cc1ccc(F)cc1NC(=O)c1cccc(N(C)C)c1 | inactive
17 | O=C(CSc1nc2ccccc2[nH]1)c1cccs1 | inactive
18 | CCCC(=O)Nc1cc(OCC)c(NC(=O)NC2CCCCC2)cc1OCC | inactive
19 | O=C(NCCCN1CCN(c2ccccc2F)CC1)C1CCC(=O)N1C1CCCCC1 (configuration not stated) | inactive
20 | CCOc1ccc(C(C)C)cc1S(=O)(=O)n1nc(C)cc1C | inactive
21 | N#CC1=C(N)Oc2n[nH]c(CSc3ccccc3)c2C12C(=O)Nc1ccccc12 (configuration not stated) | inactive
22 | Cc1nc2cnc(N3CCN(C)CC3)nc2n(CCC#N)c1=O | inactive

Row | SMILES | max dye-equivalent concentration
23 | Cc1ccc(-n2c(Cc3cccs3)nnc2SCC(=O)OC(C)C)cc1 | inactive
24 | CCN(CC)Cc1c(C(=O)OC)nnn1-c1nonc1N | inactive
25 | CCC(C(=O)N1CCOCC1)n1c(C(=O)OC)cc2occc21 (configuration not stated) | inactive
26 | O=C1N=C(N2CCOCC2)CS1 | inactive
27 | O=C1C(=O)N(CCN2CCOCC2)C(c2ccccn2)/C1=C(/O)c1ccc(Cl)cc1 (configuration not stated) | inactive
28 | COCCNc1ncnc2ccc(-c3ccccc3CN(C)C)cc12 | inactive
29 | CN1CCN2c3ccccc3Cc3ccccc3[C@@H]2C1 | inactive
30 | COCCNc1ccnc(-c2cccc(NS(C)(=O)=O)c2)n1 | inactive
31 | CCOC(=O)N1CCC(Nc2c(NCCCN3CCN(c4ccc(OC)cc4)CC3)c(=O)c2=O)CC1 | inactive
32 | O=C(NC1CCCCC1)c1ccc2c(=O)n(CC3CCCO3)c(=O)[nH]c2c1 (configuration not stated) | inactive
33 | COCCn1c(=O)[nH]c2cc(C(=O)NCc3cccnc3)ccc2c1=O | inactive
34 | COC(=O)c1ccc(NC(=O)CSc2nnc(CNc3ccc(OC)cc3)n2C)cc1 | inactive
35 | C=CCn1c(SCc2csc(C)n2)nc2scc(-c3ccc(C)o3)c2c1=O | inactive
36 | Cc1nc2cnc(Nc3ccccc3)nc2n(C[C@H]2CCCO2)c1=O | inactive
37 | CCOc1cc(C2C(C(=O)OC)=CN(C3CCCC3)C=C2C(=O)OC)cc(Br)c1O | inactive
38 | CN(C)CCNC(=O)C(C(=O)c1ccccc1)n1ccccc1=O (configuration not stated) | inactive
39 | CCc1c(C)nc2ncnn2c1N1CCC(C(=O)NCc2ccc3c(c2)OCO3)CC1 | inactive
40 | C=CCn1c(COc2ccccc2C)nnc1SCC(=O)O | inactive
41 | Cc1ccccc1N1CCN(S(=O)(=O)C[C@@]23CC[C@H](C[C@H]2NC(=O)[C@@H](N)CCS(C)(=O)=O)C3(C)C)CC1 | inactive
42 | COc1cc2[nH]c(=S)n(CCN3CCCCC3C)c(=O)c2cc1OC (configuration not stated) | inactive
43 | Nc1nc2c(ncn2[C@H]2CC[C@@H](CO)O2)c(=O)n1C(=O)c1ccccc1 | inactive
44 | CC(=O)OCc1cc(=O)n(C)c(=O)n1C | inactive

Row | SMILES | max dye-equivalent concentration
45 | CCC(=O)NC(=Nc1nc2ccccc2s1)NC(=O)CC | inactive
46 | CCN1C(=O)/C(=C\N2CCN(c3cccc(Cl)c3)CC2)SC1=S | inactive
47 | CC(=O)N1CCC(C(=O)Nc2nc(-c3ccccc3)ns2)CC1 | inactive
48 | COc1cc(C(=O)Nc2oc(-c3ccccc3)c(-c3ccccc3)c2C#N)cc(OC)c1OC | inactive
49 | Cc1cccc(C)c1NC(=O)CCCSc1nnc(-c2ccco2)n1-c1ccccc1 | inactive
50 | COc1ccc(CCn2c(NCCCN3CCOCC3)nc3c2c(=O)[nH]c(=O)n3C)cc1 | inactive
51 | O=C(COc1ccc2c3c(c(=O)oc2c1)CCC3)NC1CCCCC1 | inactive
52 | CCOC(=O)Nc1ccc2c(c1)N(C(=O)CN1CCN3CCCC3C1)c1ccccc1CC2 (configuration not stated) | inactive
53 | C=CCn1c(SCc2nnc(-c3ccccc3)o2)nnc1C(O)c1ccccc1 (configuration not stated) | inactive
54 | CO[C@@H]1/C=C\O[C@]2(C)Oc3c(C)c(O)c4c(O)c(c(CN(C)C)c(O)c4c3C2=O)NC(=O)/C(C)=C\C=C[C@@H](C)[C@@H](O)[C@H](C)[C@@H](O)[C@H](C)[C@H](OC(C)=O)[C@@H]1C | inactive
55 | O=C(Nc1ccc(Cl)cn1)Nc1cccs1 | inactive
56 | COc1ccc(CC(NC(C)=O)C(=O)NC2CCN(C(=O)Nc3ccc(C#N)cc3)CC2)cc1OC (configuration not stated) | inactive
57 | Cc1cc(C)cc(OCc2nnc(SCC(=O)OC3CCCCC3)o2)c1 | inactive
58 | COCCn1c(=O)c(-c2cccc(F)c2)nc2cncnc21 | inactive
59 | CCCOc1ccccc1-c1nc(SCCC(=O)O)n[nH]1 | inactive
60 | Cn1c(-c2ccc(C(=O)c3ccccc3)s2)nc2ccccc21 | inactive
61 | O=C(Nc1ccccc1)c1cccnc1Nc1ccccc1 | inactive
62 | Cc1ccc(C(C)C)c(OCc2nnc(SCC(=O)Nc3nccs3)n2C)c1 | inactive
63 | Cn1cccc1C(=O)N1CCC[C@@]2(CCN(Cc3nccs3)C2)C1 | inactive
64 | CSc1ccc(-c2c(C#N)c(N)nc3c2c(C)nn3-c2ccccc2)cc1 | inactive
65 | CC(c1nnc(SCC(=O)Nc2sccc2C#N)n1-c1ccc(Cl)cc1)N(C)C (configuration not stated) | inactive
66 | Cc1nc2ccccc2cc1O | inactive

Row | SMILES | max dye-equivalent concentration
67 | Cn1c(=NC(=O)c2cnccn2)sc2ccccc21 | inactive
68 | CC(CCO)Nc1nc2c([nH]1)c(=O)n(C)c(=O)n2C (configuration not stated) | inactive
69 | COc1cc2[nH]c(=O)n(CCC(=O)NC3CCN(Cc4ccccc4)CC3)c(=O)c2cc1OC | inactive
70 | O=C(CCCn1c(=O)oc2ccccc21)Nc1cccnc1 | inactive
71 | COC(=O)c1ccc(Oc2nc(Nc3ccc(F)cc3)nc(N3CCCC3)n2)cc1 | inactive
72 | COc1ccc(Cc2nnnn2CC(=O)O)cc1 | inactive
73 | Cc1ccc(CNC(=O)C2CC(=O)N(C3CCCCCCC3)C2)cc1 (configuration not stated) | inactive
74 | Cc1cc(N2C(=O)c3ccc(C(=O)NCc4ccccc4)cc3C2=O)no1 | inactive
75 | Cn1c(=O)c(CCc2ccccc2)nc2cnc(Nc3ccccc3)nc21 | inactive
76 | COc1ccc(CCNC(=O)c2ccc3c(c2)NC(=O)C(N2CCOCC2)S3)cc1OC (configuration not stated) | inactive
77 | Fc1ccccc1CCNc1nnnn1-c1ccccc1 | inactive
78 | CS(=O)(=O)Nc1cccc(-c2cncnc2Nc2ccccc2)c1 | inactive
79 | Cc1cnc(CNc2cc(-c3c(C)noc3C)ncn2)cn1 | inactive
80 | C=CCn1c(SCC(=O)NC23CC4CC(CC(C4)C2)C3)nc(O)cc1=O | inactive
81 | NS(=O)(=O)c1cc(Cl)c(Cl)c(S(N)(=O)=O)c1 | inactive
82 | CCCCc1cc(=O)oc2cc(C)cc(OCc3nn[nH]n3)c12 | inactive
83 | C[C@H](CCC(=O)NCC(=O)O)[C@H]1CC[C@H]2[C@H]3[C@@H](C[C@@H](O)[C@]12C)[C@]1(C)CC[C@H](O)C[C@@H]1C[C@@H]3O | inactive
84 | C=CCC(NCCCO)c1cccc(OC)c1OC (configuration not stated) | inactive
85 | CCOc1ccc(NC(=O)CCS(=O)(=O)c2cccc3nsnc23)cc1 | inactive
86 | CCN(CC)P(=O)(C(NC(=O)OC)C(F)(F)C(F)(F)C(F)(F)C(F)F)N(CC)CC (configuration not stated) | inactive
87 | CN(c1ccccc1)c1ccc(/C=c2\s/c(=C(/C#N)C(=O)C(C)(C)C)n(Cc3ccco3)c2=O)cc1 | 27 nM (active)
88 | Cc1ccc(CNC(=O)CN2CCN(Cc3ccc(Cl)cc3)C2=O)cc1 | inactive

Row | SMILES | max dye-equivalent concentration
89 | O=c1cc(-c2ccccc2)nc(N2CCCCC2)[nH]1 | inactive
90 | COc1ccccc1N1CC(O)=C(c2nc3ccccc3s2)C1=N | inactive
91 | Cc1c(S(=O)(=O)O)ccc(N=Nc2c(O)c(C(=O)O)cc3ccccc23)c1Cl | inactive
92 | CCN(Cc1ccncc1)C(=O)[C@@H](CO)c1ccccc1 | inactive
93 | Cc1nc2ccc(S(=O)(=O)NCC(=O)O)cc2s1 | inactive
94 | COCCNC(=O)C(c1ccc(C)o1)N(Cc1cccs1)C(=O)c1snc(C(N)=O)c1N (configuration not stated) | inactive
95 | Cc1cc(C(F)(F)F)c(C#N)c(SCC(=O)NC2CC2)n1 | inactive
96 | COc1cccc(C(=O)c2cc3ccc(O)cc3oc2=O)c1 | inactive
97 | O=C(O)C1CC=C(Cl)CC1C(=O)NCc1ccccc1 (configuration not stated) | inactive
98 | COc1ccc(-c2c3c(=O)n(C)c(=O)n(C)c3cn2NC(C)=O)cc1 | inactive
99 | COc1cc(OC)cc(C(=O)NCCSCc2ccco2)c1 | inactive
100 | O=c1c(-c2ccc(F)cc2)nc2cncnc2n1-c1ccccc1 | inactive
101 | Cc1cc(C)nc(NC2=NCC(=O)N2c2ccc(Cl)cc2)n1 | inactive
102 | CCCCC[C@H](O)CCCC(=O)O | inactive
103 | CC(C)(C)NC(=O)Cn1nnc(-c2ccccc2Cl)n1 | inactive
104 | O=C(c1ccco1)N1CCC[C@@]2(CCN(Cc3nccs3)C2)C1 | inactive
105 | Cn1c(SCC(=O)OC2CCCCC2)nnc1-c1ccc(S(=O)(=O)N2CCCC2)cc1 | inactive
106 | CC(C)C(NC(=O)c1cccc(S(=O)(=O)N2CCOCC2)c1)C(=O)NCCc1ccccn1 (configuration not stated) | inactive
107 | COc1ccc2c(CC(=O)Nc3nnc(C4CC4)s3)coc2c1 | inactive
